# Measurements as given in PubChem BioAssay AID743279 (National Center for Advancing Translational Sciences (NCATS), 2014).
# In all, about 360,000 compounds went through this assay and about 17,000 (4.7%) were called active. Roughly 5% stayed inconclusive and do not appear here. This is one part of a sample in which actives are shown more often than they occur. A number with no mark means an inactive call. No stated cut-off is given here; in the data, active means activity change below about -50%; inconclusive means mostly about -30% to -49%; inactive means weaker than that.
# Assay: qHTS for Inhibitors of Inflammasome Signaling: IL-1-beta AlphaLISA Primary Screen
# Conditions: THP-1 LPS/ATP IL-1B secretion, 16 h; at 57.5 µM, hits give low values
# Outline: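 Secreted IL-1B measured by AlphaLISA bead assay after 16 h compound exposure of THP-1 cells; compounds (final up to 57.5 uM) added 1 h before LPS (250 ng/mL) and ATP (1.25 mM) stimulation; lower signal means less secretion.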
# On the % scale 0 is the no-effect control and ±100 the full control effect.
row,SMILES,activity change
1,O=C(NNC(=O)c1ccccc1O)c1ccccc1O,67.1%
2,CC1CCN(C2=NC(=O)/C(=C/c3ccc(O)cc3)S2)CC1,-16.5%
3,Cc1ccc(S(=O)(=O)N2CCN(c3ncnc4ccccc34)CC2)cc1,-9.9%
4,CCc1nnc(NC(=O)CCC(=O)N2CCN(c3cc(C)ccc3C)CC2)s1,36.3%
5,O=C(/C=C/c1ccc([N+](=O)[O-])o1)NNC(=O)c1ccc(F)cc1,-102% (active)
6,O=C(C(=O)N1CCN(c2ccccc2)CC1)c1ccc2c(c1)OCO2,-2.25%
7,Cc1cc(OCCCC(=O)Nc2cc(S(=O)(=O)N3CCOCC3)ccc2N2CCOCC2)ccc1Cl,-1.02%
8,O=C(CCC(=O)N1CCN(S(=O)(=O)c2ccc(Cl)cc2)CC1)NCc1cccc(C(F)(F)F)c1,-52.1% (active)
9,Cc1ccc2c(c1)C1CN(C)CCC1N2S(=O)(=O)c1cccc(F)c1 (stereo unspecified),-15.5%
10,COc1cccc(-c2cnc(C(O)c3ccccc3OC)[nH]2)c1 (stereo unspecified),26.3%
11,CCN(CC)C(=O)N(CC)Cc1ccccc1,3.47%
12,COc1ccc(S(=O)(=O)N2CCN(C)CC2)c(C)c1,-5.01%
13,FC(F)(F)C1CCCN(c2nsc3ccccc23)C1 (stereo unspecified),-76% (active)
14,COc1ccc(-c2oc3ncnc(NCCCO)c3c2-c2ccc(OC)cc2)cc1,-68.8% (active)
15,CC1C=CCC2C(=O)N(c3cccc(C(=O)N4CCCCCC4)c3)C(=O)C12 (stereo unspecified),23.7%
16,O=C(NCc1ccccc1)C1c2ccccc2OCC(=O)N1CCCN1CCOCC1 (stereo unspecified),89.8%
17,C/C=C/c1ccc(OCCCCN2CCC(C)CC2)c(OC)c1,-54% (active)
18,O=C(Nc1cc(Br)ccc1F)c1nc[nH]c1C(=O)NCc1ccccc1,-4.71%
19,Cn1c(=O)c2c(nc(OCc3cccnc3)n2Cc2ccccc2)n(C)c1=O,-9.43%
20,O=C(Nc1ccc(Br)cn1)c1ccc([N+](=O)[O-])cc1Cl,-6.95%
21,CS(=O)(=O)Nc1cccc(-c2cn3ccccc3n2)c1,-14%
22,CSCCC(NC(=O)c1ccco1)C(=O)NCCc1ccc(F)cc1 (stereo unspecified),-9.3%
23,CCOC(=O)c1sc(NC(=O)CCN2CCOCC2)c(C(=O)OCC)c1C,0%

row,SMILES,activity change
1,CCCC(=O)N1CCC1(C)C(=O)NS(=O)(=O)c1ccc(Cl)cc1 (stereo unspecified),26%
2,CC12c3ccccc3C(c3ccccc31)C1C(=O)N(Cc3cccnc3)C(=O)C12 (stereo unspecified),-50.6% (active)
3,CC1(C2CC2)NC(=O)N(CC(=O)N2CCN(c3ccccc3F)CC2)C1=O (stereo unspecified),-14.2%
4,COc1ccc(Nc2cc(Sc3ccc(OC)cc3)ncn2)cc1,-73.2% (active)
5,Cn1nc(-c2ccccc2)c2cc([N+](=O)[O-])ccc21,-13.7%
6,CC1(C)OC(=O)C2=C(C[C@@H](C3CC3)O[C@H]2CCc2cccc(Cl)c2)O1,24.6%
7,Cc1cccc(NC(=O)c2ccc([N+](=O)[O-])o2)c1,-102% (active)
8,CCCCCNC(=O)C1c2ccccc2Oc2ccccc21,-3.75%
9,Cc1ccc(-c2ccc(/C=N/NC(=O)CN3CCOCC3)o2)cc1[N+](=O)[O-],-11%
10,CC(=O)Oc1ccc(OC(C)=O)c2c1C1C=CC2CC1,-13.5%
11,CC(=O)OCC(COC(C)=O)OC(C)=O,12.6%
12,Cc1cc(NC(=O)COc2ccc([N+](=O)[O-])cc2)no1,-22.5%
13,O=C(Nc1ccccc1)c1nnsc1S(=O)(=O)c1ccc(Cl)cc1,-53.3% (active)
14,COc1ccc2cc(C(=O)O)n(CC(=O)c3ccccc3)c2c1,0%
15,CC1(C)CC(=O)C=C(c2ccc(COC(=O)c3cc(F)cc(F)c3)cc2)C1=O,16.9%
16,O=C(COC(=O)c1ccc([N+](=O)[O-])cc1Cl)NC(=O)c1ccccc1,0.699%
17,NS(=O)(=O)c1ccc2nc(NC(=O)C3=COCCO3)sc2c1,4.02%
18,COCCCNC(=O)c1ccc(-c2c(C)noc2C)c2ccoc12,46.4%
19,CCn1c(NCCc2ccc(OC)c(OC)c2)nc2c1c(=O)n(C)c(=O)n2C,5.08%
20,Cc1ccccc1CSc1nnc(-c2ccccn2)n1N,-29.8%
21,CCOCCCN(C)C1CCN(C(=O)c2oc3ccccc3c2NC(=O)COc2cccc(C)c2)CC1,-84% (active)
22,CN1CCN(Cc2c(O)ccc3c2oc(=O)c2ccccc23)CC1,-65.7% (active)
23,NNC(=O)C1CCCn2c1nc1sc3c(c1c2=O)CCCC3 (stereo unspecified),0%

row,SMILES,activity change
1,Cc1cc2nc(-c3ccco3)c(Cc3cccc(F)c3)n2c(C)c1Br,5.29%
2,O=C(NCc1ccccc1Cl)c1csc([C@@H]2O[C@H](CO)[C@@H](O)[C@H]2O)n1,6.54%
3,Cc1cccc(N(C(=O)c2csnn2)C(C(=O)NCc2ccccc2)c2ccncc2)c1 (stereo unspecified),-12.7%
4,Cc1cccc(C)c1N1CCN(S(=O)(=O)N2CCCCC2)CC1,-53.3% (active)
5,O=C(/C=C/c1cn(-c2ccccc2)nc1-c1ccc2c(c1)OCCO2)NCCCN1CCOCC1,-92.2% (active)
6,OCCNc1nc(Nc2ccc(Cl)c(Cl)c2)nc2ccccc12,-92.5% (active)
7,CCOc1cc(C=NNC(=O)CCCC(=O)NN=Cc2ccc(O)c(OCC)c2)ccc1O,0%
8,CCOCCCN(C)C1CCN(C(=O)c2oc3ccccc3c2NC(=O)Cc2cccc([N+](=O)[O-])c2)CC1,-15.5%
9,CC(C)c1ccc(S(=O)(=O)N2CCN(C(=O)c3ccc(N4CCCC4)c([N+](=O)[O-])c3)CC2)cc1,-52% (active)
10,CCCS(=O)(=O)N1CCC(CCOc2ccccc2)(C(=O)OCC)CC1,30.8%
11,CN(N)c1nc(N2CCCC2)nc(N2CCCC2)n1,3.61%
12,CC(C)c1ccc(-c2nn[nH]n2)cc1,-4.8%
13,CN(C)CCN1CCN(c2cc(-c3cccc(Cl)c3)nc3ccnn23)CC1,6.44%
14,O=C(CN1C(=O)/C(=C\c2ccccc2F)SC1=S)Nc1nc2ccccc2s1,-3.88%
15,O=C(NCc1nnnn1-c1ccc(Cl)cc1)c1ccc([N+](=O)[O-])o1,-76.1% (active)
16,CC1(C(=O)NS(=O)(=O)Cc2cccc(Cl)c2)CCN1C(=O)Cc1ccc(Cl)cc1Cl (stereo unspecified),-21.1%
17,O=C1/C(=C/c2cccs2)CCc2ccccc21,-13.1%
18,CCc1c(C)nc2c(OC)cccc2c1Cl,-3.94%
19,Nc1nc2cc(Cl)ccc2n1N,32.9%
20,O=C(Nc1ccc(S(=O)(=O)N2CCCCCC2)cc1)c1c(F)cccc1F,-9.91%
21,COc1ccccc1C(=O)NC(CCSC)C(=O)N1CCN(C/C=C/c2ccccc2)CC1 (stereo unspecified),-8.53%
22,N#Cc1ccc(-c2nc3c(Cl)cc(C(F)(F)F)cn3c2Cc2ccccc2C(F)(F)F)cc1,23.1%
23,COc1ccc(CNC(=O)COC(=O)C2=Cc3ccccc3OC2)cc1,1.65%

row,SMILES,activity change
1,CC(C)OC(=O)CC(=O)CC(O)c1cccc([N+](=O)[O-])c1 (stereo unspecified),19.7%
2,CC(=O)NC(Cc1c[nH]c2ccccc12)C(=O)NCCc1ccccc1 (stereo unspecified),-9.89%
3,Cc1[nH]c(N)nc(=S)c1CCCNc1ccccc1,5.82%
4,COC(=O)[C@@]1(Cc2ccc(F)cc2)[C@H]2c3cc(C(=O)N(C)C)n(CCc4c[nH]c5ccc(OC)cc45)c3C[C@H]2CN1C(=O)c1ccccc1,-25.7%
5,CCCCN(C(=O)c1cccc(N2C(=O)c3ccccc3C2=O)c1)c1c(N)n(CCCC)c(=O)[nH]c1=O,13%
6,O=C(NCc1ccccn1)Nc1ccc(Cl)cc1,-6.13%
7,CCCCn1c(N)c(N(CC(C)C)C(=O)c2ccc(-n3c(C)ccc3C)cc2)c(=O)[nH]c1=O,-61.6% (active)
8,CCC(C(=O)NCc1cccnc1)n1nc(C)c2sc3ccccc3c2c1=O (stereo unspecified),-16.1%
9,CCC(C)c1ccccc1NC(=O)CN(C)CC(=O)Nc1ccccc1SC (stereo unspecified),-1.52%
10,CC(CO)NCC12CC3CC(CC(C3)C1)C2 (stereo unspecified),4.35%
11,CC(C)(C)c1cc(=O)n2c(nc3ccccc32)[nH]1,-74.5% (active)
12,Cc1cccc(N(CC(=O)N=Nc2c(O)[nH]c3ccccc23)S(C)(=O)=O)c1C,19.5%
13,CCN(CC(=O)Nc1ccc(NC(C)=O)cc1)C(=O)C1CC(=O)N(c2ccc3c(c2)OCCO3)C1 (stereo unspecified),-4.3%
14,CC(OC(=O)c1cccc(S(=O)(=O)N2CCOCC2)c1)C(=O)NCC1CCCCC1 (stereo unspecified),-2.42%
15,COc1ccc(NS(=O)(=O)c2cccc(C(=O)NCCc3ccc(S(N)(=O)=O)cc3)c2)cc1,6.56%
16,NS(=O)(=O)c1ccc(CNC(=O)c2cccc(Oc3ccccc3)c2)cc1,-74.2% (active)
17,O=C(/C=C/c1ccc(Cl)cc1Cl)c1cccnc1,-59.5% (active)
18,O=C(c1cccs1)C1C(c2ccc(Br)cc2)NC(=S)NC1(O)C(F)(F)F (stereo unspecified),-6.17%
19,COc1ccc(OCC(O)CNCCNc2nccc(C(F)(F)F)n2)cc1 (stereo unspecified),-18.5%
20,CC(C)Sc1nc(N)nc2c1ncn2C1OC(CO)C(O)C1O (stereo unspecified),16%
21,CCC(C(=O)NCc1ccccc1)n1c(Cc2cc(F)cc(F)c2)nc2ccccc21 (stereo unspecified),-4.41%
22,Cc1noc(C)c1S(=O)(=O)N(C)C[C@H]1Oc2c(NC(=O)Nc3ccc4c(c3)OCO4)cccc2C(=O)N([C@H](C)CO)C[C@@H]1C,5.23%
